# Screening data from PubChem.
# Most compounds without a hit are left out; they make up all but 12% or so of the library.
# PLK1 PBD inh = qHTS for Inhibitors of PLK1-PDB (polo-like kinase 1 - polo-box domain): Primary Screen | Serine/threonine-protein kinase PLK1 (Homo sapiens), P53350 | Plk1 PBD binding of FITC phosphopeptide, fluorescence polarization | Potency, µM, without a hit: max response, negative = inhibition, actives largely listed as inhibitors | 2.8% of 360,000 active | AID 720504, 2013; also: series mostly up to about 57 µM; % is scaled to controls: 0 for no effect and ±100 for the full control effect; nearly all actives have a fitted effect of over 65% in size
# Sfp inh = qHTS Assay for Inhibitors of Bacillus subtilis Sfp phosphopantetheinyl transferase (PPTase); AID 1490, 2009; Potency, µM, for the others: largest response in the series, negative = inhibition, usual class: inhibitors; 3.5% of 310,000 active; 4'-phosphopantetheinyl transferase ffp (Bacillus subtilis), Q9F4F7; Biochemical Sfp PPTase activity, qHTS;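 also: the enzyme is Sfp with the accession as filed and its product quenches rhodamine fluorescence; 0% = enzyme reaction without inhibitor and -100% = no enzyme wells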
#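 With Hepes-Na pH 7.6 buffer containing 10 mM MgCl2, Sfp (15 nM) modified BHQ-2-YbbR (12.5 uM) using rhodamine-CoA (5 uM). Two reads 30 minutes apart at 525/598 nm yielded each well's rate.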
# BAZ2B inh = qHTS Assay for Inhibitors of BAZ2B; Bromodomain adjacent to zinc finger domain protein 2B (Homo sapiens), Q9UIF8; AlphaScreen BAZ2B-H3K14Ac peptide displacement; Potency, µM (top dose mostly 114 µM), inactives show at the highest dose activity change, negative = inhibition, most hits filed as inhibitors; 4.4% of 360,000 active; AID 504333, 2011; also: % is scaled to controls: 0 for no effect and ±100 for the full control effect; nearly all actives have a fitted effect of over 60% in size
#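 In this displacement format the biotinylated H3(5-23) peptide acetylated at Lys14 serves as ligand at 50 nM, with BAZ2B at 50 nM in PBS pH 7.4 containing 0.01% Tween-20. Donor and acceptor beads are 10 ug/mL final.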
# G9a block = qHTS Assay for Inhibitors of Histone Lysine Methyltransferase G9a | Histone-lysine N-methyltransferase EHMT2 (Homo sapiens), Q96KQ7 | G9a H3K9 monomethylation, AlphaScreen, 2 h | Potency, µM (top dose mostly 102 µM), for inactives: at the highest dose activity, negative = inhibition, most hits filed as inhibitors | 8.8% of 350,000 active | AID 504332, 2011; also: % is scaled to controls: 0 for no effect and ±100 for the full control effect; nearly all actives have a fitted effect of over 75% in size
# Target sequence (Q96KQ7 913-1193 limits assumed): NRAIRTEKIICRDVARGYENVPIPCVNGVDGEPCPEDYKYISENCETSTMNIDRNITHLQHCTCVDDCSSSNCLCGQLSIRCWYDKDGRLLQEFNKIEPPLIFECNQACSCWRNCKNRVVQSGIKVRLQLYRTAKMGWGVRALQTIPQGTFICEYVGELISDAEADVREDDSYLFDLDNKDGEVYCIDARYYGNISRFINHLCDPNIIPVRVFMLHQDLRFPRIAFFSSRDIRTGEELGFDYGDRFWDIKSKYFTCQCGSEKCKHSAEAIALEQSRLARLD
#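 Step 1: enzyme (final 20 nM) with compound, 15 min RT. Step 2: substrate peptide 500 nM and SAM 20 uM, 2 h RT. Step 3: anti-H3K9me1 antibody and AlphaScreen beads, 10 min, then plate read.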
# HP1b binding inh = HTS for Inhibitors of HP1-beta Chromodomain Interactions with Methylated Histone Tails. Chromobox protein homolog 1 (Homo sapiens), P83916. AlphaScreen HP1-beta / biotin-H3K9me3 peptide binding. Potency, µM (top dose mostly 114 µM), inactives show at the top dose activity change, negative = inhibition, actives largely listed as inhibitors. 0.56% of 390,000 active. AID 540317, 2011; also: nearly all actives have a fitted effect of over 70% in size
# Target sequence (P83916 whole entry, looked up): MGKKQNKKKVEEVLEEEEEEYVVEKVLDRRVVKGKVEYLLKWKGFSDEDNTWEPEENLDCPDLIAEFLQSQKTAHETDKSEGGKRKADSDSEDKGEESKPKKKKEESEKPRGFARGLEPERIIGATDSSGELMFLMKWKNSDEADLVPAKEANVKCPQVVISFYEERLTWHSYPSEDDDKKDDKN
#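 HP1-beta protein (50 nM final) preincubated 30 min at room temperature with biotinylated H3(1-18)K9me3 peptide (50 nM) in PBS pH 7.4, 0.01% Tween-20, then compound added for 30 min. AlphaScreen streptavidin donor/nickel chelate acceptor beads (10 ug/mL final), 30 min dark, luminescence read.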
# JMJD2A Tudor inh = qHTS Assay for Inhibitors of JMJD2A-Tudor Domain; Lysine-specific demethylase 4A (Homo sapiens), O75164; AlphaScreen JMJD2A-Tudor / H3K4me3 peptide binding; Potency, µM (doses to about 114 µM), inactives show top-dose activity change, negative = inhibition, usual class: inhibitors; 4.4% of 390,000 active; AID 504339, 2011; also: % is scaled to controls: 0 for no effect and ±100 for the full control effect; nearly all actives have a fitted effect of over 50% in size
# Active calls of the source: *; u = inconclusive; x = not tested or not shown; ! = a repeat was not active; [ ] = remark or other dose. Calls follow the shape of the dose curve; as a rule, active = well fitted curve in the direction sought with a large enough effect; inconclusive = small, poorly fitted or top-dose-only effect, or another doubt; inactive = no such curve, though single readings can be large; an effect the other way counts as inactive or inconclusive. Potency is read from the fitted curve at half-maximal effect.
SMILES,PLK1 PBD inh,Sfp inh,BAZ2B inh,G9a block,HP1b binding inh,JMJD2A Tudor inh
Cc1ccc(C(=O)NNC(=O)Cn2ccc(C(F)(F)F)n2)o1,-1%,x,-2%,-7%[0.501 µM],14%,-1%
Oc1ccc(Nc2nc(-c3ccc(Cl)cc3)cs2)cc1,x,-20%,x,x,x,x
CC(C)N(C(=O)CSc1n[nH]c(=O)n1CCc1ccccc1)C(C)C,-4%,4%,0%,21%,23%,-6%
CCOC(=O)C(C)c1c(C)[nH]c(=S)[nH]c1=O (configuration not stated),-6%,-4%,4%,23%[12.7 µM],30%,-15%
CC(=O)Nc1c2c(nn1-c1ccc(C)cc1C)CSC2,-4%,-28%,11%,-34%[59 µM],33%,-18%
S=C(NCc1ccco1)Nc1ccc(Br)cn1,u,-11%,10%,63%,16%,-14%
COC(=O)C1Cc2c([nH]c3ccccc23)C(C)N1 (configuration not stated),-3%,9%,-5%,20µM*,5%,u
CCN(CC)c1ccc(N=CN2CCOCC2)cc1,-7%,4%,u,11µM*,u,79µM*
Cc1cccc(OCCn2nnc3sc4c(c3c2=O)CCCC4)c1,x,x,45%,69%[59 µM],56%,31%
CCN(CC)C(=O)Oc1c(Cl)cc(Cl)c2cccnc12,0%,8%,1%,x,44%,-6%
COc1ccc(N(CC(=O)N2CCc3ccccc3C2)S(C)(=O)=O)cc1Cl,2%,-5%,-38%,50µM*,30%,1%
N#C/C(=C\C=C\c1ccccc1)C(=O)NCc1cccnc1,24µM*,4%,-13%,-7%,-17%,u
CNC(=O)C(C)Sc1ccc(S(=O)(=O)N2CCOCC2)cn1 (configuration not stated),-3%,x,4%,u,23%,-18%
CCn1c(SCC(=O)NNC(=S)Nc2ccc(C)cc2)nnc1-c1ccc(Cl)cc1,-2%,9%,-1%,10µM*,19%,-22%
Cc1noc(C)c1S(=O)(=O)Nc1ccccc1Oc1ccccc1,-7%,1%,13%,x,27%,-5%
O=c1[nH]c(-c2ccccc2)c(-c2ccccc2)o1,-16%,14%,-30%,45µM*,22%,-18%
O=C(N/N=C(\Cc1ncc[nH]1)c1ccccc1)c1ccncc1,-17%,-12%,8.9µM*,-23%,47%,40µM*
CO/N=C(/C)CCC(=O)OC[C@@H]1O[C@H](c2ccccc2)C=C[C@@H]1Oc1ccc(OC)cc1,x,-5%,x,x,x,x
COc1cc(NS(=O)(=O)c2ccc([N+](=O)[O-])cc2)c2ncccc2c1,x,6%,x,x,x,56µM*
COc1ccccc1C(=O)CN1C(=O)NC2(CCc3ccccc32)C1=O (configuration not stated),-1%,x,11%,50µM*,34%,-17%
CO[C@H]1OC2O[C@@]3(C)CC[C@H]4[C@H](C)CC[C@@H]([C@H]1C)[C@@]24OO3 (some centres not stated),x,21%,x,3%[59 µM],x,x
CCn1c(SCCN2CCCCC2)nc2c1c(=O)n(C)c(=O)n2C,u,x,x,x,71µM*,-25%
O=C(CCn1c(=O)oc2ccccc21)NCCN1CCc2ccccc2C1,-3%,-8%,7%,u,18%,50µM*
Cc1cc(C(=O)NNC(=O)CCCCC(=O)NNC(=O)c2cc(C)[nH]n2)n[nH]1,-4%,79µM*,7%,4µM*,26%,-15%
CCOC(=O)c1ccccc1NC(=O)c1nn(-c2ccc(C)cc2)c(=O)n(C)c1=O,x,x,15%,5%[59 µM],41%[57 µM],-13%
SMILES,PLK1 PBD inh,Sfp inh,BAZ2B inh,G9a block,HP1b binding inh,JMJD2A Tudor inh
Cc1oc2c(cc(NS(=O)(=O)c3ccc(C(C)C)cc3)c3ccccc32)c1C(=O)O,19µM*,-8%,50µM*!,50µM*!,-14%,u
COc1ccc(CCn2c(-c3ccncc3)n[nH]c2=S)cc1OC,-16%,u,-33%,u,-9%,u
Cc1cc(C)n(C(=O)c2cc([N+](=O)[O-])cc([N+](=O)[O-])c2)n1,-7%,-5%,u,71µM*,-25%,-36%
COc1cc(NS(=O)(=O)c2cc(Br)cc3c2N(C(C)=O)C(C)C3)cc(OC)c1 (configuration not stated),x,x,-1%,5%[59 µM],22%,-17%
CCOC(=O)C1CCCN(C2CC(=O)N(c3ccc(N4C(=O)CC(N5CCCC(C(=O)OCC)C5)C4=O)cc3)C2=O)C1 (configuration not stated),-7%,-28%,50µM*,32µM*,42%,-3%
CCOC(=O)CN1C(=O)C(O)=C(C(C)=O)C1c1ccc(F)cc1 (configuration not stated),-1%,4%,71µM*,35µM*,2%,-35%
CCn1cnc2cc(NS(=O)(=O)c3ccc(C)cc3)ccc21,-5%,15%,-30%,-43%[59 µM],22%,-14%
COc1ccc(C)cc1NC(=O)c1ccc2c(=O)n3c(nc2c1)CCCCC3,24µM*,12%,-21%,16%,4%,-36%
C[C@H](C(=O)O)c1ccc2cc(O)ccc2c1,x,4%,x,x,x,x
Cc1ccc(-c2nn(-c3ccccc3)cc2CO)cc1,3%,5%,7%,17%,29%,11%
CCOC(=O)c1sc2ccccc2c1S(=O)(=O)Nc1ccc(C(C)=O)cc1,x,x,u,u,19%,-25%
CCC(CC)NCc1ccc2c(c1)c1ccccc1n2CC,21µM*,50µM*,45µM*,-119%[12.7 µM],u,20µM*
Cc1ccc(C2NC(=O)c3c(sc4c3CCN(C)C4)N2)s1 (configuration not stated),-16%,-2%,-30%,u,-31%,u
CC(C)(C)C1CCc2c(sc(NC(=O)CSc3ncn[nH]3)c2C#N)C1 (configuration not stated),19µM*,u,-4%,25µM*,-29%,-15%
CCC(C(=O)NCCc1ccccc1)n1nc(C)n2c(cc3sccc32)c1=O (configuration not stated),x,x,0%,3%[59 µM],17%,-13%
CCCCC(C(=O)N/N=C/c1ccccn1)C(=O)N/N=C/c1ccccn1,3%,35µM*,7%,u,44%,-12%
Cc1ccc(N=Cc2cc(C)n(C3CCCC3)c2C)cc1,-6%,2%,u,15%[0.0925 µM],9%,-29%
COc1cc2c(cc1OC)C(c1ccc(F)cc1)N(c1cccc(C#N)c1)C(=O)C2 (configuration not stated),x,x,-7%,-25%[59 µM],33%,-28%
